# Source: PubChem BioAssay
# Sampled rows, rich in hits. Any-hit rate of the full collection: about 19%.
# HT1080NT lethal: qHTS for induction of synthetic lethality in tumor cells producing 2HG: qHTS for the HT-1080-NT fibrosarcoma cell line; Potency, µM (doses to about 46.1 µM), actives largely listed as cytotoxic; HT-1080-NT fibrosarcoma viability, CellTiter-Glo ATP luminescence, 48 h; 360,000 compounds, 1.6% hits; AID 686970, 2013;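 note: NT is the 2HG producing partner of a matched IDH1 knockdown line; nearly all actives have a fitted effect of over 55% in size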
#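 750 cells/well, RPMI + 5% FBS; 2 h settle, compound pin-transfer, 48 h at 37 degrees C. CellTiter-Glo 10 min RT, luminescence. Normalized to DMSO and media-only wells.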
# IL-1B inflam inh: qHTS for Inhibitors of Inflammasome Signaling: IL-1-beta AlphaLISA Primary Screen | THP-1 LPS/ATP IL-1B secretion, AlphaLISA, 16 h; active compounds read low | activity change, % at 57.5 µM | 360,000 compounds, 4.7% hits; in the data active = activity change below about -50%; inconclusive = mostly about -30% to -49%
#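 THP-1 cells pretreated 1 hr with compounds (up to 57.5 uM final), then stimulated with LPS (250 ng/mL final) plus ATP (1.25 mM final); secreted IL-1B measured by AlphaLISA after 16 hr, decreased signal indicating inhibition.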
# HT1080 IDH1KD tx: qHTS for induction of synthetic lethality in tumor cells producing 2HG: qHTS for the HT-1080-IDH1KD cell line; 360,000 compounds, 2% hits; HT-1080 IDH1 knockdown viability, ATP luminescence, 48 h; Potency, µM (highest dose often 46.1 µM), hits mostly cytotoxic
#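 In this qHTS, HT-1080 cells depleted of IDH1 are exposed for 48 h at 37 °C to compound titrations. Toxicity is scored from CellTiter-Glo luminescence, with DMSO as full viability and medium alone as none.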
# DT40 TDP1 no CPT: qHTS for Inhibitors of human tyrosyl-DNA phosphodiesterase 1 (TDP1): qHTS in cells in absence of CPT; DT40 Tdp1-/- hTDP1 cells, no CPT, ATP luminescence, 48 h; Potency, µM (highest dose often 46.2 µM), hits mostly inhibitors; 420,000 compounds, 15% hits; AID 686978, 2013; note: nearly all actives have a fitted effect of over 55% in size
#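 Camptothecin absent (DMSO only). Human TDP1-complemented DT40 knockout cells, 400 cells/well, 37 °C for minimum 48 hr; ATP measured via CellTiter-Glo, 30 min dark incubation, luminescence.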
# TDP1 cell CPT: qHTS for Inhibitors of human tyrosyl-DNA phosphodiesterase 1 (TDP1): qHTS in cells in presence of CPT. chicken DT40 Tdp1-/-;hTDP1 cells + 20 nM CPT, ATP luminescence, 48 h. Potency, µM (series often up to 46.2 µM), most hits filed as inhibitors. 420,000 compounds, 12% hits. AID 686979, 2013; note: nearly all actives have a fitted effect of over 55% in size
#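 Chicken DT40 Tdp1-/- cells stably complemented with human TDP1 were seeded at 400 cells/well in medium containing 20 nM camptothecin, exposed to pin-transferred compounds, and grown at 37 °C for at least 48 hr. Viability was read as ATP luminescence.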
# Hits are given with their value; 0 = inactive; ? = inconclusive; - = not tested or not shown. Unless noted, calls come from the whole dose curve; as a rule, active = well fitted curve in the direction sought with a large enough effect; inconclusive = small, poorly fitted or top-dose-only effect, or another doubt; inactive = no such curve, though single readings can be large; an effect the other way counts as inactive or inconclusive.
SMILES,HT1080NT lethal,IL-1B inflam inh,HT1080 IDH1KD tx,DT40 TDP1 no CPT,TDP1 cell CPT
CCCCN1CC(=O)N2[C@H]3c4cc(C)ccc4OC[C@@H]3[C@H](C(=O)OCC)[C@]2(C)C1=O,0,0,0,0,0
CCc1ccc2oc(-c3ccc(NC(C)=O)cc3)nc2c1,0,?,0,0,0
CCCCCCCn1ccc(O)c(CC(=O)OC)c1=O,0,0,0,0,0
Cc1ccc(/C=C2\C(=O)ON=C2c2ccccc2)o1,0,0,0,0,0
O=C(NC(=S)NCc1nc2ccccc2[nH]1)c1ccccc1F,0,0,0,16.4µM,23.1µM
Cc1cc(C)cc(OCC(=O)Nc2ccc(N3CCN(C(=O)c4ccco4)CC3)cc2)c1,0,?,0,18µM,23µM
O=C(NCCc1ccc2c(c1)OCCO2)c1cc(S(=O)(=O)N2CCCC2)ccc1Cl,0,0,0,?,18µM
NC(=O)c1sc2nc(-c3ccccc3)c3c(c2c1N)CCCC3,0,0,0,16.4µM,?
CCN(CC)C(=O)C1CCN(Cc2ccc(OCc3ccccc3)cc2)CC1,0,-57,0,0,0
C#CCN(C[C@H]1[C@H](OC(=O)NCc2ccccc2F)[C@H](OC(=O)NCc2ccccc2F)C[C@@H](C(=O)OC)[C@H]1C(=O)OC)S(=O)(=O)c1ccc(C)cc1,0,0,0,6.51µM,4.61µM
COc1ccc(-n2nnnc2SCC(=O)Nc2nnc(C)s2)cc1,0,0,0,5.62µM,6.31µM
CCN(CC)CCCNc1nc2ccccc2c2[nH]c3ccc(OC)cc3c12,?,-98.1,20.6µM,2.91µM,5.17µM
Cc1cc(C)nc(NC(N)=NCCc2c[nH]c3ccccc23)n1,0,-94.7,?,9.2µM,20.6µM
COc1ccc(S(=O)(=O)Nc2ccc(-n3cnnn3)cc2)cc1Br,0,0,0,0,?
Cn1c(=O)c2c(nc(NCc3ccco3)n2C/C=C/c2ccccc2)n(C)c1=O,0,-62,0,0.65µM,1.5µM
COc1ccc(C(=O)NC(=S)NNC(=O)c2cccc(C)c2)cc1,0,0,?,23µM,26µM
COc1ccc2[nH]c3c(NCCN(C(C)C)C(C)C)ncnc3c2c1,0,-57.4,0,18.4µM,16.4µM
Cc1ccc(/C(N)=N/OC(=O)COc2ccccc2Cl)cc1,0,0,0,0,0
CCN(CC)C(=O)C1=C(C)N(CCC2=CCCCC2)C(=O)C(CC(=O)NCc2cccc3ccccc23)C1 (centres undefined),?,-57.3,?,?,16.4µM
CCCCn1cnc2c(c(-c3ccccc3)c(-c3ccccc3)n2Cc2ccco2)c1=N,0,-73,0,0,0
CCC1CCCCN1S(=O)(=O)c1ccc(NC(=O)c2cc(=O)c3c(C)cc(C)cc3o2)cc1 (centres undefined),-,-,-,14.6µM,0
Cc1nnc(NC(=O)C2CCN(C(=O)c3ccsc3)CC2)s1,-,-,-,0,0
CCOC(=O)C1=C(CS(=O)(=O)c2ccc(F)cc2)NC(=O)NC1c1ccc(OCC)c(OC)c1 (centres undefined),-,-,-,?,0
O=C(Nc1nonc1NC(=O)C1CCCCC1)C1CCCCC1,0,0,0,0,0
